# According to PubChem BioAssay (NCI):
# About 83,000 compounds went through this panel and 20% of them were active in at least one assay; those are over-represented in the sample as a whole.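 Results are percent growth after 48 hours of single-concentration exposure. 100 means growth as in untreated cells, lower positive values show inhibition; negative values down to -100 show cell death.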 Unmarked numbers belong to inactive results. Active and inactive are the calls of the source. Rule for the calls: active = growth percent below 10; inactive = the rest.
# System: HL-60(TB) leukemia
# Assay: NCI-60 one-dose screen, 48 h (100 = growth as untreated, 0 = no growth, -100 = all killed)
# Details: 10 µM unless noted
row,Compound,growth
1,Nc1ncnc2c1N=C(c1ccc3c(c1)OCO3)CC(c1ccc(Cl)cc1)N2 (centres undefined),88.1%
2,COc1cc2oc3cc(=O)cc4oc(-c5ccccc5)cc(c2c2c1CCC(c1ccccc1)O2)c43 (centres undefined),138%
3,N#Cc1c2c(c(N)[nH]c1=O)C(=O)NC2(O)c1ccccc1 (centres undefined),93.8%
4,COc1ccc2c(c1)oc1c(C)c3c(c(C)c12)C(=O)N(CCN1CCOCC1)C3=O,87.6%
5,Nc1ccc(-c2ccncc2)cc1NC(=O)N1CCCC1,120%
6,CC(=O)Nc1ccccc1-c1n[nH]c(=O)[nH]c1=O,109%
7,COc1ccccc1Nc1cc(O)c2c(=O)cc(-c3ccccc3)oc2c1,-6.07% (active)
8,C=C(C)[C@@H]1CC[C@]2(C=NCCCNCCCCNCCCN)CC[C@]3(C)[C@H](CC[C@@H]4[C@@]5(C)CCCNC(C)(C)[C@@H]5CC[C@]43C)[C@@H]12,89.6%
9,O=c1[nH]c2ccccc2n2cc3cccnc3c12,87.5%
10,CC1CC(O)CC(C)(C)C1 (centres undefined),80.8%
11,C[C@H](NC(=O)c1c(N)nn2cccnc12)c1cc2cccc(C#Cc3cnn(C)c3)c2c(=O)n1-c1ccccc1,-18.2% (active)
12,N=C(N)c1ccc(-c2ccc(-c3cccs3)s2)cc1F,-47.8% (active)
13,C=C1C(=O)O[C@H]2[C@H]1CC/C(CNS(=O)(=O)c1cccc3ccccc13)=C\CC[C@@]1(C)O[C@@H]21,-31.9% (active)
14,Cc1ccc(C(=O)C2=C(O)C(=O)N(Cc3cccnc3)C2c2ccccc2F)o1 (centres undefined),99.7%
